# Experimental data published in publication PMC4336329 (PLoS ONE, 2015).
# Among all 310,000 compounds or so, about 2,200 (0.71%) showed an effect of 50% or more. Effects have a minus sign here. The sample holds strong results, similar compounds and a random draw of the others, so the mix is not that of the screen.
# Target: human ether-à-go-go-related gene (hERG) potassium channel (human, UniProt Q12809)
# Assay: primary screen, population patch clamp on CHO cells stably expressing hERG; higher = less effect of the substance
# Chain of human ether-à-go-go-related gene (hERG) potassium channel (Q12809 whole entry, looked up): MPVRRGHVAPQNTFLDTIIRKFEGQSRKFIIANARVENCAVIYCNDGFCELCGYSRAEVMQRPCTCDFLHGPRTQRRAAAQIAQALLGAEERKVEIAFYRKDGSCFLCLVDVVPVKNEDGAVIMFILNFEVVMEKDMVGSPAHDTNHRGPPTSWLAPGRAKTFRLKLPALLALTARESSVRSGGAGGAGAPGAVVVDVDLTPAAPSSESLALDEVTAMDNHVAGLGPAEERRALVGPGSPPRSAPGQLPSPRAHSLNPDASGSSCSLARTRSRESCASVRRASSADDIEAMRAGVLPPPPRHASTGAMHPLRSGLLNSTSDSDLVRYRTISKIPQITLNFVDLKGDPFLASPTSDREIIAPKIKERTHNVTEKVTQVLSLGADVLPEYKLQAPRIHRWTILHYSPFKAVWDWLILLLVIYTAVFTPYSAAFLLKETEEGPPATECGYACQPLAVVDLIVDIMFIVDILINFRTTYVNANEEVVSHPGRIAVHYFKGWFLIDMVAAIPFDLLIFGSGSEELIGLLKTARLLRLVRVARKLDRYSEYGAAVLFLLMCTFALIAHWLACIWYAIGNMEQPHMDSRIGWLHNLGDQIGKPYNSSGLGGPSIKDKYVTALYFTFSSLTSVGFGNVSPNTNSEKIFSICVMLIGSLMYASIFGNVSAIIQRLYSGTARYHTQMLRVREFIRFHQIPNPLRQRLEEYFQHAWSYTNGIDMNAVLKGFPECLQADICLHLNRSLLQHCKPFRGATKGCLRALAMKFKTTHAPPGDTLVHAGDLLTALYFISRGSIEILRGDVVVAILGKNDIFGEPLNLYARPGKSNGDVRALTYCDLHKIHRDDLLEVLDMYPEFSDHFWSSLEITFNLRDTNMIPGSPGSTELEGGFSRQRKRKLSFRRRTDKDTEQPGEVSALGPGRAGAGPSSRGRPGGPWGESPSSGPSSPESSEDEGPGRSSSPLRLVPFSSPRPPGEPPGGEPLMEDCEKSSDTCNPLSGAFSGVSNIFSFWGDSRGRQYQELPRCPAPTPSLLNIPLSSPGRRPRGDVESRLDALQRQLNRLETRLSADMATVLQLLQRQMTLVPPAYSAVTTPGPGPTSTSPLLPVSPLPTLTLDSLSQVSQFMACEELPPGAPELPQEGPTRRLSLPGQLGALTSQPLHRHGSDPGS
row,SMILES,"hERG current change (%, negative = inhibition) at 1uM"
1,Cc1cc(C)nc(SCc2ccc([N+](=O)[O-])cc2)n1,6.29%
2,O=C(CNC(=S)N(CCCN1CCOCC1)Cc1cccs1)NCc1ccc(Cl)cc1,-61.3%
3,CCOc1ccc(-c2cc(C)[n+](CCO)c(-c3ccc(OCC)cc3)c2)cc1.[O-][Cl+3]([O-])([O-])[O-],1.92%
4,Cc1ccsc1/C=N/Nc1ncnc2nc[nH]c12,-2.18%
5,Cc1cccn2c(=O)c3cc(C#N)c(=N)n(CCCN4CCOCC4)c3nc12,-78.1%
6,CCOc1ccccc1CN1C(=O)NC(C)(c2ccccc2)C1=O (stereo not shown),-0.418%
7,CC(=O)N1N=C(c2ccc(Br)cc2)CC1c1cn(C)c2ccccc12 (stereo not shown),9.41%
8,COc1ccc(OC)c(N2C(=O)CC(Cc3cc(C)cc(C)c3)C2=O)c1 (stereo not shown),5.71%
9,O=C(c1ccc2c(c1)OCO2)C1CCCN(Cc2cn[nH]c2-c2ccccc2)C1 (stereo not shown),-67.3%
10,COc1ccc(C[C@H]2CN3C(=NC[C@H]3C)N2CCNC(=O)c2ccc(C)c(Br)c2)cc1,-70.9%
11,CSc1ccccc1C(=O)N1CCC2(CC1)CC(=O)c1ccccc1O2,-27.2%
12,O=C(O)Cc1ccc(O)c(F)c1,4.7%
13,COc1ccc(S(=O)(=O)NCC(c2cccnc2)N2CCN(c3ccccc3)CC2)cc1C (stereo not shown),-1.72%
14,Cc1ccc(NC(=O)COc2ccc(S(=O)(=O)N3CCOCC3)cc2)cc1,13.6%
15,COc1ccccc1NC(=O)N1CCCC1C(=O)Nc1ccc2c(c1)OCO2 (stereo not shown),2.76%
16,Cc1ccc(-c2csc(NC(=S)NC(=O)/C=C/c3ccco3)n2)cc1,23.2%
17,COc1ccc(/C=N/NC(=O)C2c3ccccc3Oc3ccccc32)c(OC)c1,11.6%
18,COc1ccc(OCC(=O)Nc2ccc(N3CCN(C(=O)c4ccccc4)CC3)c(Cl)c2)cc1,9.86%
19,COC(=O)C1=C(c2cc3ccccc3o2)C[C@@H]2CC[C@H]1N2C(=O)NC1CCCCC1,-7.33%
20,CCOc1ccc(-c2nc(CN3CCCC(C(=O)N4CCOCC4)C3)c(C)o2)cc1 (stereo not shown),-5.79%
21,CCN(CC)CCn1c(SCC(=O)NCc2ccco2)nc2c(sc3ccccc32)c1=O,-50.4%
22,O=C(c1ccc2c(c1)OCO2)C1CCCN(Cc2ccc3cccc(F)c3n2)C1 (stereo not shown),-81.5%

row,SMILES,"hERG current change (%, negative = inhibition) at 1uM"
1,COCCCNC(=O)c1ccc2c(c1)OCO2,-2.46%
2,S=C(Nc1ccccc1Cl)N1CCC(c2ccccc2)C1 (stereo not shown),-6.92%
3,CCCC(C(=O)OCC)P(=O)(c1ccccc1)c1ccccc1 (stereo not shown),-0.896%
4,CN(C(=O)c1ccncc1)c1nnc(-c2cccnc2)s1,12.8%
5,COc1ccc(OC)c(C(O)c2nc3ccccc3n2C(C)C)c1 (stereo not shown),12.9%
6,CN(C)CCN(Cc1ccco1)C(=O)c1oc2ccccc2c1NC(=O)COc1ccccc1,-79.3%
7,COc1cc(C(=O)Nc2ccc(C)cc2)c2ccccc2n1,7.49%
8,O=C1CCN(Cc2ccccc2)CCN1[C@H](COc1ccccc1)c1ccccc1,2.66%
9,Cc1cccc(/C=N/n2c(-c3ccccn3)n[nH]c2=S)c1,14.4%
10,CC(=O)Nc1ccc(-c2nnc(SCc3ccccc3C#N)n2C)cc1,-5.5%
11,Cc1ccc(S(=O)(=O)CCC(=O)N2CCN(c3ccc([N+](=O)[O-])cc3)CC2)cc1,-49.9%
12,O=C1CC2(CCN(C(=O)C3CC(=O)N(c4ccccc4)C3)CC2)Oc2ccccc21 (stereo not shown),-51.5%
13,COc1ccc(C(=O)N2CCN(C3CCC(c4ccccc4)CC3)CC2)cc1OC (stereo not shown),-60.4%
14,Cc1cc(C(=O)N2CC(C)CC(C)C2)n(-c2ccccc2)n1 (stereo not shown),16.6%
15,c1ccc(CSc2nncn2-c2ccccn2)cc1,7.05%
16,CCOC(=O)Cn1cnc2c(nnn2-c2cccc(OC)c2)c1=O,17%
17,CCC(=O)c1ccc(OCC(O)CN2CCCCC2)cc1.Cl (stereo not shown),3.96%
18,C=CCn1c(SCC(O)Cn2c3ccccc3c3ccccc32)nnc1-c1ccco1 (stereo not shown),13.9%
19,COc1cc2cc(C(c3nnnn3C(C)(C)C)N3CCc4ccccc4C3)c(=O)[nH]c2cc1OC (stereo not shown),-3.88%
20,COc1ccc(-c2cc3ccccc3n2CC(O)CN2CCOCC2)cc1 (stereo not shown),2.37%
21,CCOCCCn1c(=N)c(C(=O)NCCN2CCOCC2)cc2c(=O)n3cccc(C)c3nc21,-17%
22,Cc1cc(N2CCOCC2)n2cc(-c3ccc(F)cc3)nc2n1,-34.9%

row,SMILES,"hERG current change (%, negative = inhibition) at 1uM"
1,Fc1cccc(C2NC(=S)NC3=C2N2CCC3CC2)c1 (stereo not shown),1.79%
2,C/C=C/c1ccc(OC(C)=O)c(OC)c1,8.76%
3,Cc1ccc2nc(C)c3c(c2c1)N(c1ccccc1)CC3,-70%
4,CCOC(=O)CSc1nc2ccccc2c(=O)n1CC,-1.18%
5,Cc1cc(=O)n2nc(N3CCC(C(=O)NCc4cccnc4)CC3)sc2n1,6.87%
6,O=C(OCc1ccc([N+](=O)[O-])cc1)c1cc(S(=O)(=O)N2CCCCC2)ccc1N1CCOCC1,-77.9%
7,c1ccc(-c2nc(NCCCN3CCOCC3)c3ccccc3n2)cc1,3.18%
8,Cc1cccc(NC(=O)/C(=C\c2cccs2)NC(=O)c2ccccc2)c1,-65.1%
9,CCN1CCN(CCc2nc3cc([N+](=O)[O-])ccc3n2C)CC1,-1.88%
10,CCOC(=O)c1cnc2c(C)cccc2c1NCc1ccco1,-45.3%
11,CCCc1ccc(-c2c(C)sc(N)c2C#N)cc1,16.9%
12,O=C(c1ccc(Cl)cc1)C1CCCN(Cc2ccc3nonc3c2)C1 (stereo not shown),0.831%
13,Cc1cc([N+](=O)[O-])ccc1NCc1cccc([N+](=O)[O-])c1,-56.6%
14,O=C(CSc1nn(-c2ccc(F)cc2)c(=S)s1)NCC1CCCO1 (stereo not shown),-2.14%
15,O=C(CCn1c(=O)[nH]c2ccsc2c1=O)N1CCN(c2cccc(Cl)c2)CC1,-6.52%
16,Cc1nc(SC2CCOC2=O)c2c(C)c(C)sc2n1 (stereo not shown),4.94%
17,NC(=O)c1nsc(C(=O)N(CC(=O)NCc2ccco2)c2ccccc2F)c1N,1.03%
18,CCCCn1c(N)c(N(C)C(=O)c2ccc(Br)o2)c(=O)[nH]c1=O,7.35%
19,CCCN1CCN(CCCNC(=O)c2ccc3c(c2)NC(=O)c2ccccc2S3)CC1,9.21%
20,COc1cccc(CNC23CC4CC(CC(C4)C2)C3)c1OCc1ccccc1.Cl,3.29%
21,COc1cccc(CN(C)CC(=O)NCc2ccccc2Cl)c1,14.6%
22,Cc1cc(OCCCCOc2ccc(S(N)(=O)=O)c(C)c2)ccc1S(N)(=O)=O,12.7%

row,SMILES,"hERG current change (%, negative = inhibition) at 1uM"
1,O=C(COc1ccc(Br)cc1F)NC1CCN(Cc2ccccc2)CC1,-64.8%
2,Clc1ccc2nc(C3CCN(Cc4ccccc4)CC3)[nH]c2c1,-73.7%
3,COc1ccc(NC(=O)c2cccc(S(=O)(=O)N3CCCC3)c2)cc1OC,2.14%
4,CN(Cc1ccccc1)C(=O)CN1C(=O)NC(C)(c2ccc(Cl)cc2)C1=O (stereo not shown),12.8%
5,Cn1c(SCC(=O)Nc2ccccc2)nnc1-c1ccc(NC(=O)CCc2ccccc2)cc1,6.68%
6,CN1CCCc2cc3c(C(F)(F)F)cc(=O)oc3nc21,14.3%
7,Cc1ccc(Sc2cc(NCCCO)c([N+](=O)[O-])c3nonc23)cc1,5.43%
8,CCN(CC)Cc1c(O)ccc2occ(C(=O)c3ccc(OC)cc3)c12,-64.2%
9,O=C(CN1CCN(C(=O)C2CCC2)CC1)Nc1ccc(F)cc1,-27.3%
10,CC(C)N(C(=O)/C=C/c1cccc([N+](=O)[O-])c1)C(C)C,7.97%
11,Cc1cc2oc(=O)cc(CN3CCN(Cc4ccc5c(c4)OCO5)CC3)c2cc1C,0.724%
12,CCOC(=O)C1(CCOc2ccccc2)CCN(Cc2ccc(C#CCCO)cc2)CC1,0.161%
13,CC(=O)c1ccc(-n2c(-c3cc(-c4ccsc4)n[nH]3)n[nH]c2=S)cc1,7.9%
14,CCCc1cc(C(=O)Nc2cc(Br)ccc2O)no1,18.4%
15,CCN(CC(=O)NCc1ccc(Cl)cc1)C(=O)/C=C/c1ccc(C#N)cc1,-52.1%
16,OCC1(Cc2ccccc2)CCN(CCCC2CCCC2)CC1,-79%
17,COc1ccc(C(=O)N2CCCC(Nc3ccc(C)c(C)c3)C2)cc1 (stereo not shown),-0.108%
18,COc1ccccc1-n1cnc(N)c1C(C)=O,6.83%
19,OCCC1CN(Cc2nc3ccccc3s2)CCN1CCc1ccccc1 (stereo not shown),-58.3%
20,O=c1c(Cc2ccc(F)cc2)c(O)ccn1CCCn1ccnc1,20.5%
21,C=CCn1c(SCC(=O)N(C)C2CCS(=O)(=O)C2)nc2ccccc2c1=O (stereo not shown),-36.1%
22,Nc1nc(/C=C/c2cccnc2)nc(-c2ccccc2O)n1,10.4%
